Targets with a hit are over-represented here; the source holds about 8,800 in all. About 0.5% of all pairs of compound and target were hits. Unmarked numbers belong to inactive results.
Key:
Test in all cases: log2 fold change, soluble protein after heating vs DMSO (PISA); higher = thermal stabilisation; K562 lysate, 10 uM; active = over 0.2 and 3.5 SD of the protein, either way, in both replicates (recomputed)
nilotinib = compound: Cc1cn(-c2cc(NC(=O)c3ccc(C)c(Nc4nccc(-c5cccnc5)n4)c3)cc(C(F)(F)F)c2)cn1 [nilotinib]
Summary of the method: (§1)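 Pellets of K562 cells were dounce-homogenised in PBS pH 7.4 with 1 mM MgCl2, and the crude extract was held at 1 mg/mL protein for a 30 min treatment with 10 μM compound. Aliquots were heated for 3 min over 48°C-58°C and pooled before NP-40 was added to 0.5% at 4°C. The supernatant from 21,000xg for 90 min was quantified by TMTpro 16plex LC-MS/MS with channel sums equalised. Values are reported from duplicates as log-two fold change in thermal stability relative to solvent controls.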

[1] = compound: Cc1nc(Nc2n[nH]c3c2CN(C(=O)N[C@H](CN(C)C)c2ccccc2)C3(C)C)c2sccc2n1
Summary of the method: as §1

dasatinib = compound: Cc1nc(Nc2ncc(C(=O)Nc3c(C)cccc3Cl)s2)cc(N2CCN(CCO)CC2)n1 [dasatinib]
Summary of the method: as §1

[2] = compound: Cc1ncc(-c2ccnc(Nc3ccc(S(C)(=O)=O)cc3)n2)n1C(C)C
Summary of the method: as §1

[3] = compound: Cn1cc(-c2ccc3c(c2)CCN3C(=O)Cc2cccc(C(F)(F)F)c2)c2c(N)ncnc21
Summary of the method: as §1

quisinostat = compound: Cn1cc(CNCC2CCN(c3ncc(C(=O)NO)cn3)CC2)c2ccccc21 [quisinostat]
Summary of the method: as §1

tipifarnib = compound: Cn1cncc1[C@@](N)(c1ccc(Cl)cc1)c1ccc2c(c1)c(-c1cccc(Cl)c1)cc(=O)n2C [tipifarnib]
Summary of the method: as §1

[4] = compound: NC(=O)Nc1cc(-c2cccc(F)c2)sc1C(=O)N[C@H]1CCCNC1
Summary of the method: as §1

[5] = compound: NC(=O)c1cnc(N[C@@H]2CCCC[C@@H]2N)nc1Nc1cccc(-n2nccn2)c1
Summary of the method: as §1

[6] = compound: NC1(c2ccc(-c3nc4ccn5c(=O)[nH]nc5c4cc3-c3ccccc3)cc2)CCC1
Summary of the method: as §1

Sequence of UniProt P04150 (P04150 whole entry, looked up): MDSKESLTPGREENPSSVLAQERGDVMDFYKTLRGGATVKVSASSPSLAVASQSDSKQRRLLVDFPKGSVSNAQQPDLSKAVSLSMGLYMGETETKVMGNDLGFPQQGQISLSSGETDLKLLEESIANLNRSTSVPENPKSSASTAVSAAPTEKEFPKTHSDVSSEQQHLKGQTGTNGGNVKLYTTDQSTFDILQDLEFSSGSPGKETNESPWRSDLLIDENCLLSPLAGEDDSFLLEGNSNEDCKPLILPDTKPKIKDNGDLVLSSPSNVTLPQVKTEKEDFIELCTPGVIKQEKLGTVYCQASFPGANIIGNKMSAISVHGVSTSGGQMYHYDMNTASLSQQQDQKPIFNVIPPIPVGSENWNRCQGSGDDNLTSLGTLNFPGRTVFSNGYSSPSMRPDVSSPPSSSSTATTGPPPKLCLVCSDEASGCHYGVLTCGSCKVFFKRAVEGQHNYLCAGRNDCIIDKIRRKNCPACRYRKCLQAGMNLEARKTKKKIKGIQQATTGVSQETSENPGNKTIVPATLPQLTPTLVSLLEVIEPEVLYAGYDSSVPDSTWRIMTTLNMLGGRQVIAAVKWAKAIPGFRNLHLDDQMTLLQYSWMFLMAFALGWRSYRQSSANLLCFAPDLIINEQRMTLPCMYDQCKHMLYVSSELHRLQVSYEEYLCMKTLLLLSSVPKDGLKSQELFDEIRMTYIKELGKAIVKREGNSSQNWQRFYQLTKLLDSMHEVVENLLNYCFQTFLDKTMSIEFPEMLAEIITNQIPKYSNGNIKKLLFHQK
Sequence of UniProt P30419 (P30419 whole entry, looked up): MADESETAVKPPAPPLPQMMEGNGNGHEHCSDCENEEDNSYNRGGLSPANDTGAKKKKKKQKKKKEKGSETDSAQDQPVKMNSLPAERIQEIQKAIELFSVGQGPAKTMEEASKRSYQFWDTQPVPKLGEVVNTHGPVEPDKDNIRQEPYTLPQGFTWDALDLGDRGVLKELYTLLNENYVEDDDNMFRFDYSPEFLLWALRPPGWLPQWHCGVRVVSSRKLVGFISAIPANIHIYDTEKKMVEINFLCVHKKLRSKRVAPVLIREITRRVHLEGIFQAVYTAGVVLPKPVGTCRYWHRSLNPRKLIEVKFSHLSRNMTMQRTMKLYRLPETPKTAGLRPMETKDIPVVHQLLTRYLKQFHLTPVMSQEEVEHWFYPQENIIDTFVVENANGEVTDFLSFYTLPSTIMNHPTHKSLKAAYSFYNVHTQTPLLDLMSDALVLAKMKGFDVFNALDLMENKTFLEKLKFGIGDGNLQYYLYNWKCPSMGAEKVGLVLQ
Sequence of UniProt Q9NVE7 (Q9NVE7 whole entry, looked up): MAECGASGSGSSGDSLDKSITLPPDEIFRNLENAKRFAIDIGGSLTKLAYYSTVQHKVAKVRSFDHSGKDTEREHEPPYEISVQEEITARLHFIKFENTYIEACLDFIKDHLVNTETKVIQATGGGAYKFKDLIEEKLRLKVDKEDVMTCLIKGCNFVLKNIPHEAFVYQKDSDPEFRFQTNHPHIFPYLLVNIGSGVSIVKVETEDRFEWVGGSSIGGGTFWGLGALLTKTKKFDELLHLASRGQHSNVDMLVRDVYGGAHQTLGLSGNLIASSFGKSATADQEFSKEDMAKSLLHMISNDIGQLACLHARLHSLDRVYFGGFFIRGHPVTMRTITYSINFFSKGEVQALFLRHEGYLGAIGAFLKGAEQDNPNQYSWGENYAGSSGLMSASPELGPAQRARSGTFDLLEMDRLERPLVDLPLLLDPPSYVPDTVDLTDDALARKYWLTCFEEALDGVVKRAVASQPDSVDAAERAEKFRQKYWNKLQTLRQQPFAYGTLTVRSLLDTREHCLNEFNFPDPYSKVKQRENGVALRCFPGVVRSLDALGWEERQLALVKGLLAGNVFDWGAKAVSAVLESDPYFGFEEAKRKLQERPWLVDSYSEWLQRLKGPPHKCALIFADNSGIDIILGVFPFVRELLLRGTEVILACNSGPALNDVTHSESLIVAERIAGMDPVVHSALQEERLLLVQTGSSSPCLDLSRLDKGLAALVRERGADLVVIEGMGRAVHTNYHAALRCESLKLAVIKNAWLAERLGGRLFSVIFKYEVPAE
Sequence of UniProt Q5VZE5 (Q5VZE5 whole entry, looked up): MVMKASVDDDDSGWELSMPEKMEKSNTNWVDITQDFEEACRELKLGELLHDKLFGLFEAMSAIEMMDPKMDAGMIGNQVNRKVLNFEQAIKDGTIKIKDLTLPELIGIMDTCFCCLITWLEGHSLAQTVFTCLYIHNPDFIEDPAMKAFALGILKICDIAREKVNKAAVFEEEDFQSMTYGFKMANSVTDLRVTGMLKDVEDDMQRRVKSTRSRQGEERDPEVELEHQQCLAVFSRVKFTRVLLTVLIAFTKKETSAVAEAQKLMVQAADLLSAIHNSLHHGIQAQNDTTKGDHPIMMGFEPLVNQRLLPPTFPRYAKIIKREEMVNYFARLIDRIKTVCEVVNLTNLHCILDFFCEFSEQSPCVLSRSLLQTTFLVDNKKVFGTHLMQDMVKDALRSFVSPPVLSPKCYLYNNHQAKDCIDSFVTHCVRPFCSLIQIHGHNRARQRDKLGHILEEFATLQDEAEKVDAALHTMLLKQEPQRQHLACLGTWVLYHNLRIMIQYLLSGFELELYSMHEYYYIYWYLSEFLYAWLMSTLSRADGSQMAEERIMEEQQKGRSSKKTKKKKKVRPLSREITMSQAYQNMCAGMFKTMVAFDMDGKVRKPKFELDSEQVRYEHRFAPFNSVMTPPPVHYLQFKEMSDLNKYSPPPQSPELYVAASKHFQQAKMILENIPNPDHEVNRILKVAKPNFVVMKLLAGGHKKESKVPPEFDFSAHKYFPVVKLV
Sequence of UniProt O96013 (O96013 whole entry, looked up): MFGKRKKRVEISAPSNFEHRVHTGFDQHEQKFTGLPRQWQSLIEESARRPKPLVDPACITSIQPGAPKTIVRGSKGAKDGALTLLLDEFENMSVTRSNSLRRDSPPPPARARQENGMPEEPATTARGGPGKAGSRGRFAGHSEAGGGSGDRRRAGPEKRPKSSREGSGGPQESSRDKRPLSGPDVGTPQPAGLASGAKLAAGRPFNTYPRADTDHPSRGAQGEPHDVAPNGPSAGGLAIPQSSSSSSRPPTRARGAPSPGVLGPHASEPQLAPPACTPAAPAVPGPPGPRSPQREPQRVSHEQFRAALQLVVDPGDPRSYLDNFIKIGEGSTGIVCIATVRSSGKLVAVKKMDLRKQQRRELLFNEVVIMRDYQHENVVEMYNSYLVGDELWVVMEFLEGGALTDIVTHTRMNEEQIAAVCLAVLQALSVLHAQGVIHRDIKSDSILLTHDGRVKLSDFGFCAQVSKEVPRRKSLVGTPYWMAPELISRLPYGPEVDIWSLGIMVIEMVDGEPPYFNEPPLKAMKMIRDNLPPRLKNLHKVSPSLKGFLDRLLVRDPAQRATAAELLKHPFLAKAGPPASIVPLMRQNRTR
Sequence of UniProt Q8TEW0 (Q8TEW0 whole entry, looked up): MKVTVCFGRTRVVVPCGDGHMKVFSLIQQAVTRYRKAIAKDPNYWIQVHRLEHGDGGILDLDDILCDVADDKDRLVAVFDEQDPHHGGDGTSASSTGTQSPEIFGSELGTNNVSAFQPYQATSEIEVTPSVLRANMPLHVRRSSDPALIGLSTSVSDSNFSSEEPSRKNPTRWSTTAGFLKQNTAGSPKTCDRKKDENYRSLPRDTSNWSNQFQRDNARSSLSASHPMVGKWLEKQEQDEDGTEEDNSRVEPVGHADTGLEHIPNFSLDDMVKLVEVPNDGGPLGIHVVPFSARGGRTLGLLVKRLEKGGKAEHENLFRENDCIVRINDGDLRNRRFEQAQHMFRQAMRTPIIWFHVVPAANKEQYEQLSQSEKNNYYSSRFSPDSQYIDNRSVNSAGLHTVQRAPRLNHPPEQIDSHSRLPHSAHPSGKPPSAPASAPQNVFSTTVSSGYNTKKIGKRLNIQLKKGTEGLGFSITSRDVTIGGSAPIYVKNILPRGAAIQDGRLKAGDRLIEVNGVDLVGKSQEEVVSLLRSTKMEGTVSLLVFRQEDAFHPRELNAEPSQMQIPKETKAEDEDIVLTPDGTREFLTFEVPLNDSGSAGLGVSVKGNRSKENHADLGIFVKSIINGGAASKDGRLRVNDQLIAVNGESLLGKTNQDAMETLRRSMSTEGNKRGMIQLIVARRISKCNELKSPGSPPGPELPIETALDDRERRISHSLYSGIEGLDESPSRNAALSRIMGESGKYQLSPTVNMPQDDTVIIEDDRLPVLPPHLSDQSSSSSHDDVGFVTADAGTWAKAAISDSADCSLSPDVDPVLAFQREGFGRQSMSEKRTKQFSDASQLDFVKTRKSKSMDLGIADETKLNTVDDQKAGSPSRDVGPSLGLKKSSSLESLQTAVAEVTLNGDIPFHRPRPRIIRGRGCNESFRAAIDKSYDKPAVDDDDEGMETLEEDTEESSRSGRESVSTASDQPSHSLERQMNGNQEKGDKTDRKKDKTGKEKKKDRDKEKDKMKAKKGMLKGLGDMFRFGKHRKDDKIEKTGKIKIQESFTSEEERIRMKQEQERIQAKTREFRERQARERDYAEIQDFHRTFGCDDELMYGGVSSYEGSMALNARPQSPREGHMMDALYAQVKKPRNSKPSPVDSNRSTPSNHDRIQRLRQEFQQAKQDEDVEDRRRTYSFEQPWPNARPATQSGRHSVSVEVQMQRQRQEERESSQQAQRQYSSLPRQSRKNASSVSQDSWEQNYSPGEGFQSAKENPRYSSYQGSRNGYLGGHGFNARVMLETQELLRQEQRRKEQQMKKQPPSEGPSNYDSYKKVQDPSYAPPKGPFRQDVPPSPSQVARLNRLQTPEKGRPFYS
Sequence of UniProt P15559 (P15559 whole entry, looked up): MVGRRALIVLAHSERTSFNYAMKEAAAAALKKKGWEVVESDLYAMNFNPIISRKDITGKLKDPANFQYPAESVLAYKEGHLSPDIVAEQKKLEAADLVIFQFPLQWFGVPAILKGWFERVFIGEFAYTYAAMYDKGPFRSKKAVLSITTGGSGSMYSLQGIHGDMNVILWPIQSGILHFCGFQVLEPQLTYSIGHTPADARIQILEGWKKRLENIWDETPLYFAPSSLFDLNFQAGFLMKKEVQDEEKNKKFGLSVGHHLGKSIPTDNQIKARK

Row | Target | log2 fold change (nilotinib) | log2 fold change [1] | log2 fold change (dasatinib) | log2 fold change [2] | log2 fold change [3] | log2 fold change (quisinostat) | log2 fold change (tipifarnib) | log2 fold change [4] | log2 fold change [5] | log2 fold change [6]
1 | MRPL53 (UniProt Q96EL3) | -0.04 | 0.026 | -0.018 | 0.015 | 0.06 | 0.02 | -0.034 | -0.041 | -0.006 | 0.031
2 | PAK4 (UniProt O96013) | -0.015 | 0.71 (active) | 0.141 | 0.264 | -0.081 | -0.269 | -0.016 | 0.9 (active) | 0.473 | 0.257
3 | NIPSNAP3A (UniProt Q9UFN0) | 0.001 | 0.016 | 0.028 | 0.008 | -0.054 | -0.053 | 0.015 | 0.007 | -0.052 | -0.025
4 | NMT1 (UniProt P30419) | -0.037 | 0.044 | 0.058 | -0.016 | -0.022 | -0.065 | 0.001 | 0.007 | -0.005 | -0.057
5 | PANK2 (UniProt Q9BZ23) | -0.068 | -0.111 | 0.135 | 0.001 | -0.032 | 0.045 | 0.126 | -0.053 | -0.005 | 
6 | MSH3 (UniProt P20585) | -0.007 | 0.034 | -0.03 | 0.028 | 0.014 | -0.037 | -0.001 | -0.003 | 0.011 | -0.035
7 | PARD3 (UniProt Q8TEW0) | -0.114 | -0.109 | 0.021 | -0.031 | 0.024 | -0.002 | 0.121 | 0.029 | 0.199 | 0.105
8 | NCAPG (UniProt Q9BPX3) | 0.01 | 0.002 | -0.062 | 0 | 0.007 | -0.08 | 0 | 0.012 | -0.004 | -0.019
9 | OSBPL3 isoform 2 (UniProt Q9H4L5) | 0.085 | -0.048 | -0.191 | -0.026 | 0.024 | -0.051 | -0.02 | 0.003 | 0.017 | -0.151
10 | NAA35 (UniProt Q5VZE5) | -0.019 | 0.014 | -0.005 | 0.009 | 0.01 | -0.075 | 0.034 | 0.001 | -0.035 | 0.016
11 | PANK4 (UniProt Q9NVE7) | 0.028 | -0.006 | -0.086 | -0.006 | 0.003 | -0.054 | 0.009 | 0.038 | -0.003 | -0.045
12 | NOCT (UniProt Q9UK39) | -0.045 | 0.011 | 0.013 | -0.084 | 0.017 | 0 | 0.061 | 0.043 | 0.004 | -0.014
13 | NFATC4 isoform 2 (UniProt Q14934) | -0.046 | -0.018 | 0.055 | 0.04 | -0.041 | -0.07 | -0.066 | 0.01 | -0.017 | 
14 | NARS2 (UniProt Q96I59) | 0.019 | -0.027 | -0.046 | -0.014 | 0.026 | -0.023 | 0.007 | 0.051 | 0.037 | -0.037
15 | NGLY1 (UniProt Q96IV0) | -0.004 | 0.02 | -0.038 | 0.008 | 0.042 | -0.104 | -0.016 | 0.041 | -0.005 | -0.03
16 | OGFR (UniProt Q9NZT2) | -0.016 | 0.021 | -0.022 | -0.005 | 0.042 | -0.004 | 0.04 | 0.02 | -0.001 | 0.028
17 | NQO1 (UniProt P15559) | 0.051 | -0.031 | 0.244 | 0.022 | -0.104 | 0.021 | 0.042 | 0.042 | -0.027 | 0.056
18 | MXRA7 (UniProt P84157) | -0.307 | 0 | 0.03 | -0.202 | -0.034 | -0.069 | -0.006 | 0.1 | -0.078 | -0.003
19 | NFAT5 isoform 5 (UniProt O94916) | -0.012 | -0.07 | 0.008 | 0.046 | -0.014 | -0.172 | -0.032 | 0.031 | 0.018 | 0.039
20 | NF1 (UniProt P21359) | -0.021 | 0.053 | 0.007 | -0.039 | 0.024 | -0.059 | 0.018 | 0.041 | 0.016 | -0.016
21 | NELFA (UniProt Q9H3P2) | -0.018 | -0.01 | -0.064 | -0.02 | -0.009 | -0.007 | 0.024 | 0.03 | 0.048 | -0.014
22 | NDUFA4 (UniProt O00483) | 0.062 | 0.058 | 0.043 | 0.16 | -0.007 | 0.104 | 0.031 | -0.065 | 0.08 | 0.019
23 | MYOM1 (UniProt P52179) | -0.127 | -0.078 | 0.058 | 0.039 | 0.023 | 0.115 | 0.01 | 0.083 | -0.016 | -0.035
24 | MTHFD1L (UniProt B7ZM99) | -0.017 | 0.028 | -0.061 | 0.002 | 0.046 | -0.055 | -0.01 | 0.074 | 0.019 | -0.017
25 | NOA1 (UniProt Q8NC60) | -0.041 | -0.012 | -0.05 | -0.011 | -0.036 | -0.089 | -0.027 | 0.059 | 0.04 | -0.001
26 | NUDT4 (UniProt Q9NZJ9) | 0.115 | -0.03 | 0.038 | -0.002 | 0.006 | 0.129 | 0.11 | 0.018 | -0.059 | 0.022
27 | NR3C1 isoform 3 (UniProt P04150) | -0.021 | -0.069 | -0.042 | 0.044 | -0.014 | -0.032 | -0.038 | 0.035 | 0.03 | -0.021
28 | NNMT (UniProt P40261) | -0.044 | -0.01 | 0.058 | 0.03 | 0.003 | -0.145 | -0.008 | 0.004 | 0.035 | -0.033
29 | ORC2 (UniProt Q13416) | 0 | 0.009 | -0.036 | -0.014 | -0.004 | -0.016 | 0.004 | 0.095 | -0.004 | -0.029
30 | NPM3 (UniProt O75607) | -0.039 | -0.012 | 0.065 | 0.049 | 0.024 | -0.024 | -0.027 | 0.019 | 0.03 | -0.029

— the supplement of paper PMC10849652
